# According to PubChem BioAssay (NCATS):
# Results filed as inconclusive are left out. Active and inactive are the calls of the source. The call rests on the fitted dose curve; in most records, active means well fitted inhibition curve with a large enough effect; inconclusive means small, poorly fitted or top-dose-only effect; inactive means flat fitted curve, though single readings scatter.
# Target: Ubiquitin carboxyl-terminal hydrolase 1 (Homo sapiens) (UniProt O94782)
# Experiment: Inhibitors of USP1/UAF1: Pilot qHTS (AID 504865); further: nearly all actives have a fitted effect of over 35% in size;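 on activity change, negative = inhibition: rhodamine fluorescence freed from ubiquitin-rhodamine substrate followed over time; top concentration of the series differs between compounds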
# Conditions: purified USP1/UAF1, Ub-rhodamine cleavage fluorescence; series mostly up to 114 µM; activity change, negative = inhibition: at the top concentration
# From the text: Deubiquitinating enzymes (DUBs) are a class of enzymes that can cleave isopeptide bond formed between the C-terminal carboxylate of ubiquitin and a lysine side-chain amino group on the target protein. Among them, ubiquitin specific proteases (USPs) constitute the largest DUB family. Human USPs are emerging as promising targets for pharmacological intervention because of their connection to a number of human diseases, including prostate, colon and breast cancer (1, 2), pediatric acute lymphoblastic leukemia (3), and familial cylindromatosis (4). The advantage of inhibiting USPs lies in the potential specificity of therapeutic intervention that can lead to better efficacy and reduce nonspecific side effects.
# In a collaboration between the University of Delaware and the NIH Chemical Genomics Center, a high-throughput screen assay was developed to screen for USP1/UAF1 inhibitors. This miniaturized assay has a fluorescent read-out and is used to screen the NIH Molecular Libraries Small Molecule Repository (MLSMR) in order to identify a small molecule that inhibits USP1.
# NIH Chemical Genomics Center [NCGC]
# NIH Molecular Libraries Probe Centers Network [MLPCN]
# Assay Submitter (PI): Zhihao Zhuang, University of Delaware
# 1. Priolo, C., et al. (2006) The isopeptidase USP2a protects human prostate cancer from apoptosis. Cancer Res 66, 8625-8632
# 2. Popov, N., et al. (2007) The ubiquitin-specific protease USP28 is required for MYC stability. Nat Cell Biol 9, 765-774
# 3. De Pitta, C., et al. (2005) A leukemia-enriched cDNA microarray platform identifies new transcripts with relevance to the biology of pediatric acute lymphoblastic leukemia. Haematologica 90, 890-898
# 4. Kovalenko, A., et al. (2003) The tumour suppressor CYLD negatively regulates NF-kappaB signalling by deubiquitination. Nature 424, 801-805
# 3 microliters of reagents (buffer in columns 3 and 4 as negative control and 1nM USP1/UAF1 complex in columns 1, 2, and 5-48) are dispensed into Greiner black solid bottom 1536-well assay plates. Compounds are then transferred via Kalypsys pin tool equipped with 1536-pin array (10nl slotted pins, V&P Scientific, San Diego, CA). Following an incubation step of 15 min at room temperature, 1ul of Ub-Rho substrate (150nM final concentration) is added to initiate the reaction. The plates are immediately centrifuged at 1000 rpm for 15 seconds, and subsequently transferred to a ViewLux high-throughput CCD imager (PerkinElmer) wherein kinetic measurements of fluorescence are acquired using 480 nm excitation/540 nm emission filter set (6 reads every 60 seconds, see Table 1). All reagents are diluted in an assay buffer consisting of 50mM HEPES (pH 7.8), 0.5mM EDTA, 0.1 mg/ml BSA, 1mM TCEP, and 0.01% Tween-20.
# On the % scale 0 is the no-effect control and ±100 the full control effect; potency means the concentration at half of the fitted maximal effect.
# Ubiquitin carboxyl-terminal hydrolase 1 (Homo sapiens), sequence (O94782 whole entry, looked up): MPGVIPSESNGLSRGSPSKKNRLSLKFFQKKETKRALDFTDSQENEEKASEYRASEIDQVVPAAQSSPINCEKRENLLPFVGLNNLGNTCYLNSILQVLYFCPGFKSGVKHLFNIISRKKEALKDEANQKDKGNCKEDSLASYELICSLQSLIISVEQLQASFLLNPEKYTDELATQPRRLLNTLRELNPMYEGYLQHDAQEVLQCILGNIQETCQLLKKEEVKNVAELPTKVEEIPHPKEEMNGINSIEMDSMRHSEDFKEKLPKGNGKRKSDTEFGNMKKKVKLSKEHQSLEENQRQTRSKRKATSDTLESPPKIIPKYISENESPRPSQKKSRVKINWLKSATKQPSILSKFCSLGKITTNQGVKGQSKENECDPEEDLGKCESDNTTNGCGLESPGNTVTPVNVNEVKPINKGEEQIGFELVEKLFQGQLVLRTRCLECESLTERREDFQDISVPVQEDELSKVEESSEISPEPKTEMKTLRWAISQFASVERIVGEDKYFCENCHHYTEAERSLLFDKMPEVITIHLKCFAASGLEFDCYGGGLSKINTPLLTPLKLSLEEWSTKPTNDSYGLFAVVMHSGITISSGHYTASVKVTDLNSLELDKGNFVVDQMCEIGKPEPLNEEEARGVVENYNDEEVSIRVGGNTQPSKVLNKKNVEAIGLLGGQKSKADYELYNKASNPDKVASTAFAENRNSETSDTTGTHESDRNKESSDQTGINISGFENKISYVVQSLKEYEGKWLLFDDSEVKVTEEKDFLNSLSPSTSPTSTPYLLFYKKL
SMILES,"activity change, negative = inhibition",Potency
C(=C/c1ccccc1)/CN1CCN(C(c2ccccc2)c2ccccc2)CC1,-6.4% [at 54.9 µM] (inactive),–
CN(C)c1ccc(-c2nc(N3CCNCC3)c3ccccc3n2)cc1,-14.5% (inactive),–
COc1cc2nc(N(C)CCCNC(=O)[C@@H]3CCCO3)nc(N)c2cc1OC,-3.55% [at 54.9 µM] (inactive),–
OC[C@H](S)CS,-9.39% (inactive),–
COc1ccc(CNc2nc(-c3ccccc3OC)nc3ccccc23)c(OC)c1,–,20 µM (active)
COc1ccccc1-c1nc(NCCc2cnc[nH]2)c2ccccc2n1,-5.09% [at 54.9 µM] (inactive),–
Cc1nnc(SCC2=C(C(=O)O)N3C(=O)[C@@H](NC(=O)Cn4cnnn4)[C@@H]3SC2)s1,7.22% [at 54.9 µM] (inactive),–
C[C@]12CC[C@H]3c4ccc(O)cc4CC[C@@H]3[C@H]1CC[C@@H]2OP(=O)(O)O,1.54% (inactive),–
CC[C@@H](CO)Nc1nc(NCc2ccccc2)c2ncn(C(C)C)c2n1,-2.93% (inactive),–
N[C@H](COP(=O)(O)O)C(=O)O,-5.89% (inactive),–
Cc1onc(-c2c(F)cccc2Cl)c1C(=O)N[C@@H]1C(=O)N2[C@H]1SC(C)(C)[C@H]2C(=O)O,-2.1% (inactive),–
C[N+]1(C)[C@@H]2CC(OC(=O)[C@@H](CO)c3ccccc3)C[C@@H]1[C@H]1O[C@H]12 (stereo not given in full),4.07% (inactive),–
CN(C)c1ccc(-c2cc(NCc3ccccc3)ncn2)cc1,-11.9% (inactive),–
CNc1ncncc1-c1ccc(C(=O)N(C)C)cc1,-6.96% (inactive),–
N[C@@H](Cc1ccccc1)C(=O)O,-5.79% (inactive),–
CC(C)(C)NC[C@@H](O)c1ccc(O)c(CO)n1,-3.66% (inactive),–
CN(C)Cc1ccccc1-c1ccc2ncnc(NC3CCNCC3)c2c1,-4.39% (inactive),–
CC1(C)S[C@@H]2[C@H](NC(=O)Cc3ccccc3)C(=O)N2[C@@H]1C(=O)O,-2.38% (inactive),–
CC(C)(C)c1ccc(CN2CCN([C@H](c3ccccc3)c3ccc(Cl)cc3)CC2)cc1,-4.74% (inactive),–
Oc1cc2c(cc1O)[C@H]1c3ccc(O)c(O)c3OC[C@@]1(O)C2,-13.9% (inactive),–
C[C@H](CCC(=O)O)[C@H]1CC[C@@H]2[C@H]3[C@@H](C[C@@H](O)[C@]21C)[C@]1(C)CC[C@H](O)C[C@@H]1C[C@@H]3O,-5.69% (inactive),–
O=C(O)[C@@H](O)[C@@H](O)[C@H](O)C(=O)CO,-4.76% (inactive),–
COc1cccc2c1C(=O)c1c(O)c3c(c(O)c1C2=O)C[C@](O)(C(=O)CO)C[C@@H]3O[C@H]1C[C@H](N)[C@@H](O)[C@H](C)O1,-3.09% (inactive),–
Cc1cn([C@H]2C[C@H](N=[N+]=[N-])[C@H](CO)O2)c(=O)[nH]c1=O,-2.92% (inactive),–
CC1(C)[C@@H]2CC[C@]1(C)[C@@H](OC(=O)CSC#N)C2,-10.5% (inactive),–
COc1ccccc1-c1nc(NCc2ccccc2)c2ccccc2n1,–,11.2 µM (active)
C[C@H]1C[C@@H]2[C@H]3CCC4=CC(=O)C=C[C@@]4(C)[C@@]3(Cl)[C@@H](O)C[C@]2(C)[C@]1(OC(=O)c1ccco1)C(=O)CCl,-1.21% [at 54.9 µM] (inactive),–
COc1ccc2cc1Oc1ccc(cc1)C[C@H]1c3cc(c(OC)cc3CCN1C)Oc1c(OC)c(OC)cc3c1[C@@H](C2)N(C)CC3,7.87% [at 54.9 µM] (inactive),–
O=C(O)[C@@H](O)[C@@H](O)[C@H](O)[C@H](O)CO,-4.56% (inactive),–
NS(=O)(=O)c1cc2c(cc1Cl)N[C@H](Cc1ccccc1)NS2(=O)=O,-10.3% (inactive),–
